Test results published in PubChem BioAssay (NCI).
The panel holds about 79,000 compounds, 15% with a hit somewhere; the sample as a whole holds those more often. Active and inactive are the calls of the source. No stated cut-off is given here; in the data, active means growth inhibition above about 70%; inactive means the rest.

Legend:
[1] = NCI Yeast Anticancer Drug Screen. Data for the wt1 strain (AID 149);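 further: 0% = growth of vehicle-treated wt1 cultures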; settings: S. cerevisiae wt1 strain (SPY 50644) growth inhibition, hits give high values
How it was run: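 Using yeast strain wt1, compound-induced growth inhibition was determined against vehicle-treated cultures.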

[2] = NCI Yeast Anticancer Drug Screen. Data for the rad50EPP+ strain (AID 151);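 further: 0% = growth of vehicle-treated control cultures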; settings: S. cerevisiae rad50 mutant strain, hits give high values
How it was run: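 Genetically defined yeast (rad50EPP+, DNA damage repair alteration) is grown with compound, and inhibition of growth is expressed relative to vehicle-treated controls.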

[3] = NCI Yeast Anticancer Drug Screen. Data for the mgt1 strain (AID 153); settings: S. cerevisiae mgt1 mutant growth inhibition, hits give high values
How it was run: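 In the mgt1 strain, test compounds were added and growth inhibition was determined relative to vehicle-treated controls.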

[4] = NCI Yeast Anticancer Drug Screen. Data for the rad50 strain (AID 155);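 further: 0% = growth of vehicle-only cultures of the same strain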; settings: S. cerevisiae rad50 strain growth inhibition, hits give high values
How it was run: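 Relative growth inhibition (compound vs vehicle) was measured in yeast with a defined repair-gene alteration.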

[5] = NCI Yeast Anticancer Drug Screen. Data for the mec2-1 strain (AID 157); settings: S. cerevisiae mec2-1 strain, hits give high values
How it was run: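 Each compound was tested on mec2-1 yeast, a strain altered in DNA damage repair or cell cycle control. Growth inhibition is reported relative to vehicle.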

[6] = NCI Yeast Anticancer Drug Screen. Data for the rad14 strain (AID 159);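 further: 0% = growth of vehicle-treated control cultures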; settings: S. cerevisiae rad14 strain growth inhibition, hits give high values
How it was run: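 Screen for anticancer potential: a yeast strain altered in DNA damage repair is grown with compound, and reduced growth is quantified against vehicle controls.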

[7] = NCI Yeast Anticancer Drug Screen. Data for the sgs1 mgt1 strain (AID 161);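 further: 0% = growth of cultures given vehicle only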; settings: S. cerevisiae sgs1 mgt1 strain, hits give high values
How it was run: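 Genetically altered yeast, compound exposure, growth inhibition relative to vehicle.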

[8] = NCI Yeast Anticancer Drug Screen. Data for the CLN2oe strain (AID 163);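 further: 0% = growth of vehicle-only control cultures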; settings: S. cerevisiae CLN2oe strain, hits give high values
How it was run: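 First, the altered yeast strain was treated with each compound; second, its growth was measured; finally, inhibition was derived by comparison with vehicle controls.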

[9] = NCI Yeast Anticancer Drug Screen. Data for the cln2 rad14 strain (AID 165);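 further: 0% = growth equal to vehicle treated cultures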; settings: S. cerevisiae cln2 rad14 strain, hits give high values
How it was run: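 Test compounds were added to cln2 rad14 yeast cultures; inhibition of growth was then determined by comparison with vehicle treatment.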

[10] = NCI Yeast Anticancer Drug Screen. Data for the bub3 strain (AID 167); settings: S. cerevisiae bub3 mutant strain, hits give high values
How it was run: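 Screening used yeast with an engineered genetic alteration affecting cell cycle control. Compound-exposed cultures were compared with vehicle cultures, and reduced growth was taken as inhibition.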

[11] = NCI Yeast Anticancer Drug Screen. Data for the wt2 strain (AID 169);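 further: 0% = growth of vehicle-treated yeast cultures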; settings: S. cerevisiae wt2 strain growth inhibition, hits give high values
How it was run: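 The panel's yeast strains carry defined changes in DNA repair or cell cycle genes. Each strain is grown with compound, and growth loss is scored relative to vehicle.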

[12] = NCI Yeast Anticancer Drug Screen. Data for the mlh1 strain (AID 171);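 further: 0% = growth of vehicle-treated control cultures of the same strain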; settings: S. cerevisiae mlh1 strain growth inhibition, hits give high values
How it was run: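 Inhibition values reflect reduced yeast growth in the presence of compound, referenced to vehicle controls, using a strain chosen for its alteration in DNA repair or cell cycle control.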

[13] = NCI Yeast Anticancer Drug Screen. Data for the sgs1 strain (AID 173);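 further: 0% = growth of vehicle-only control cultures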; settings: S. cerevisiae sgs1 mutant, hits give high values
How it was run: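 Vehicle-treated cultures served as reference for growth inhibition of a yeast strain altered in DNA damage repair or cell cycle control after compound exposure.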

[14] = NCI Yeast Anticancer Drug Screen. Data for the mlh1 rad18 strain (AID 175); settings: S. cerevisiae mlh1 rad18 strain growth inhibition, hits give high values
How it was run: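 Inhibition values reflect reduced growth of mutant yeast versus vehicle-treated controls following compound exposure; the mutations affect DNA damage repair.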

[15] = NCI Yeast Anticancer Drug Screen. Data for the rad18 strain (AID 177); settings: S. cerevisiae rad18 mutant growth inhibition, hits give high values
How it was run: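 Steps: expose repair-mutant yeast to compound; measure growth; express as inhibition relative to vehicle control.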

[16] = at 5.0 µM (retest, dose inferred, filed as 0.5)
[17] = at 50.0 µM (retest, dose inferred, filed as 5.0)

Measured: growth inhibition

Nc1c([N+](=O)[O-])cc2c3c(cccc13)CC2
inactive: [1]; at 1.2 µM 6% | [1]; at 3.7 µM 12% | [1]; at 11.0 µM 24% | [1]; at 33.0 µM 25% | [1]; at 100.0 µM 24% | [2]; at 1.2 µM 10% | [2]; at 3.7 µM 32% | [2]; at 11.0 µM 63% | [3]; at 1.2 µM 5% | [3]; at 3.7 µM 18% | [3]; at 11.0 µM 31% | [3]; at 33.0 µM 22% | [3]; at 100.0 µM 39% | [4]; at 1.2 µM 28% | [4]; at 3.7 µM 67% | [4]; [16] 3% | [5]; at 1.2 µM 4% | [5]; at 3.7 µM 14% | [5]; [16] 2% | [5]; at 11.0 µM 13% | [5]; at 33.0 µM 25% | [5]; [17] 29% | [5]; at 50.0 µM 27.9% | [5]; at 100.0 µM 29% | [6]; at 1.2 µM 11% | [6]; at 3.7 µM 14% | [6]; at 11.0 µM 30% | [6]; at 33.0 µM 39% | [6]; at 100.0 µM 54% | [7]; [16] 16% | [7]; [17] 54% | [7]; at 50.0 µM 52.5% | [8]; at 1.2 µM 8% | [8]; at 3.7 µM 14% | [8]; at 11.0 µM 17% | [8]; at 33.0 µM 20% | [8]; at 100.0 µM 26% | [9]; [16] -16% | [9]; [17] 20% | [9]; at 50.0 µM 21.5% | [10]; at 1.2 µM -4% | [10]; at 3.7 µM 0% | [10]; [16] -20% | [10]; at 11.0 µM 14% | [10]; at 33.0 µM 10% | [10]; [17] 17% | [10]; at 50.0 µM 21.4% | [10]; at 100.0 µM 11% | [11]; at 1.2 µM 3% | [11]; at 3.7 µM 10% | [11]; at 11.0 µM 18% | [11]; at 33.0 µM 25% | [11]; at 100.0 µM 55% | [12]; at 1.2 µM 5% | [12]; at 3.7 µM 14% | [12]; at 11.0 µM 20% | [12]; at 33.0 µM 28% | [12]; at 100.0 µM 53% | [13]; at 1.2 µM 8% | [13]; at 3.7 µM 20% | [13]; at 11.0 µM 33% | [13]; at 33.0 µM 45% | [13]; at 100.0 µM 65% | [14]; [16] 12% | [14]; [17] 65% | [15]; at 1.2 µM 24%
active: [2]; at 33.0 µM 74% | [2]; at 100.0 µM 71% | [4]; at 11.0 µM 79% | [4]; at 33.0 µM 77% | [4]; [17] 81% | [4]; at 50.0 µM 87.2% | [4]; at 100.0 µM 83% | [14]; at 50.0 µM 77.9% | [15]; at 3.7 µM 71% | [15]; at 11.0 µM 86% | [15]; at 33.0 µM 83% | [15]; at 100.0 µM 86%
